Test results as given in PubChem BioAssay (NCATS).
Inconclusive results are not listed. Calls follow the shape of the dose curve; as a rule, active = well fitted curve in either direction with a large enough effect (not every such curve was filed as active); inconclusive = small, poorly fitted or top-dose-only effect, or another doubt; inactive = flat fitted curve, though single readings scatter.

Test: Stat Signaling Pathway (AID 446);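 also: SIE-controlled beta-lactamase reporter measured as 460/530 nm FRET emission ratio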
Conditions: ME-180 (cervical carcinoma) SIE beta-lactamase reporter, IL-6 stimulated, 5 h; at 17.2 µM (top of the series) unless noted
Method in brief: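 Normalization used AC90 stimulation (300 pM IL-6) and AC90 inhibition (125 nM pan-JAK inhibitor at 40 pM IL-6). The underlying signal is SIE-driven beta-lactamase in ME-180 cells after 5 h IL-6 exposure with compound.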
% is scaled to controls: 0 for no effect and ±100 for the full control effect.

activity, negative = inhibition, inactive:
Oc1ccc(Br)cc1-c1cc(-c2ccccc2F)[nH]n1 -0.726%
CCN1CC2=C(OC(N)=C(C#N)C2c2ccccc2)/C(=C\c2ccccc2)C1 (centres undefined) -29.2%
CCCc1nc(NC2CCCCC2)c(C#N)c2c1COC(C)(C)C2 25.5%
N#Cc1c(N2CCOCC2)nc(N2CCCCC2)c2c1CCN(C1CCCCC1)C2 4.09%
CN(C)C(=O)COn1c(SCC(=O)N(C)C)nc2ccccc2c1=O 2.27%
Cc1ccc(CNc2oc(COc3ccccc3Cl)nc2C#N)cc1 -8.99%
CCCSc1nnc2n(-c3ccccc3OC)c(=O)c3c4c(sc3n12)CCC4 15%
COc1ccccc1N1CCN(CCCCOc2ccc(F)cc2)CC1 5.73%
CCOC(=O)c1[nH]c2ccccc2c1N=C(C)N(CC)CC 5.19%
Nc1nnnn1/N=C/c1ccco1 -1.38%
COC(=O)c1cc(=O)n2c(-c3ccc(OC)cc3)csc2n1 5.85%
O=C(NCCN1CCCCC1)/C(=N\O)c1ccccc1 -1.14%
CC(C)c1nc2sc3c(c2c(=O)o1)CCCC3 2.63%
Cc1cc(=O)oc2c(CN3CCC(C)CC3)c(O)c(Cl)cc12 7.86%
Nc1c2c(nc3ccccc13)N(C1CCCCC1)CC2 16.7%
CCN(CC)CCNc1nc(-c2ccco2)c2c(c1C#N)CC(C)(C)OC2 14.7%
CC(C)(C)OC(=O)NCCC(=O)Oc1ccc2ccc(=O)oc2c1 12.7%
Cc1nn(CC(=O)NCCN2CCOCC2)c(=O)c2ccccc12 8.76%
CCCSc1nc(N2CCCC2)c2c(c1C#N)CC(C)(C)OC2 6.07%
CCC(C)Nc1nc(-c2cccc(OC)c2O)nc2ccccc12 (centres undefined) -18.2%
Cc1ccc(N2C(=O)CC(N(O)C3CC(=O)N(c4ccc(C)cc4)C3=O)C2=O)cc1 (centres undefined) -25.3%
COc1ccc(C2C(C#N)=C(SC)NC3=C2C(=O)CC(C)(C)C3)cc1 (centres undefined) -6.08%
CN(C)CCCN1C(=O)C(=O)/C(=C(/O)c2ccccc2)C1c1ccccn1 (centres undefined) 4.69%
Cc1c(C)c2cc(Cl)c(O)c(CN3CCCCC3)c2oc1=O 2.68%
CCCSc1nnc2n(C)c(=O)c3c4c(sc3n12)CCC4 -5.35%
Fc1ccc(-c2cnc[nH]2)cc1 -3.45%
CCCc1cc(C(=O)Cc2ccc(F)cc2)c(O)cc1O -25.5%
CCc1nnc(NC(=O)CSc2nc(C)c3c(c2C#N)CCCC3)s1 -23.4%
CC(C)Cc1nc(N2CCCCC2)c(C#N)c2c1CCC2 9.01%
Cc1ccc(C)c(OCc2nnc(NC(=O)c3ccco3)s2)c1 -9.58%
O=C(c1cccs1)N1CCC(N2CCN(c3ccccc3)CC2)CC1 -2.08%
COc1cccc(NC(=O)C2CC(=O)n3cnnc3S2)c1 (centres undefined) -7.33%
O=C(Nc1nc(NC(=O)c2ccco2)n(-c2ccccc2)n1)c1ccccc1 -22.6%
Cc1cccc(N(Cc2cc3ccccc3[nH]c2=O)C(=O)c2ccco2)c1C -17%
Cc1cccn2c(=O)c3cc(C(N)=S)c(=N)n(CCCOC(C)C)c3nc12 13.3%
COCCCNC(=O)c1c(N)n(/N=C/c2cccnc2)c2nc3ccccc3nc12 -20.9%
CCCCOc1ccc(C(=O)OC2CC(C)N(C)CC2C)cc1 (centres undefined) 1.35%
COc1ccc2c(c1OC)C(=O)N1c3ccccc3C(=O)N(c3ccccc3F)C21 (centres undefined) -18.4%
C=CCn1c(=S)[nH]c2nc3c(cc2c1=O)CCCC3 -11.2%
